Laboratory results: PubChem BioAssay AID449762 (Southern Research Specialized Biocontainment Screening …, 2010)
Screen size: about 330,000 compounds; about 1,900 (0.58%) were called active. About 4% were inconclusive and are not listed. These entries were drawn from the full list. Entries with a potency or affinity are not part of this list. A number with no mark means an inactive call. Rule as the data show it: inconclusive = inhibition above about 70% without an active follow-up result; inactive = below that.

Assay: M. tuberculosis growth inhibition, HTS (AID 449762);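 also: bacterial growth assessed after seven days of incubation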
Conditions: M. tuberculosis H37Rv growth inhibition, 7H9 media; at 25 µM; active compounds read high

**Q.** Which inhibition does the source give for `COc1c(C)cc(C(=O)C2CCCN(Cc3ccc(Oc4ncccn4)cc3)C2)cc1C` (configuration not stated) here?
**A.** The inhibition was 7.33%.

**Q.** Which inhibition does the source give for `COc1cccc(C(=O)C2CCCN(Cc3ccccn3)C2)c1` (configuration not stated) here?
**A.** The inhibition was 33.9%.

**Q.** With `COc1ccc(N2CCN(CCNC(=O)c3ccc(NC(=O)C4CCCO4)cc3)CC2)cc1` (configuration not stated) as the compound, how does the inhibition read?
**A.** The inhibition was -2.8%.

**Q.** For `CC1CCN(C2=NC(=O)/C(=C/c3cn[nH]c3-c3ccccc3)S2)CC1`, which inhibition is on record?
**A.** Its inhibition is 12.8%.

**Q.** With `O=C1N=C(N2CCCC2)S/C1=C\c1cn[nH]c1-c1ccccc1` as the compound, how does the inhibition read?
**A.** The inhibition was -6.16%.

**Q.** For `CCOC(=O)c1[nH]c2c(c1-c1ccccc1)C(=O)CC(c1ccccc1)C2` (configuration not stated), which inhibition is on record?
**A.** Its inhibition is 3.2%.

**Q.** With `Nc1nc2ccccc2n1CCN1CCCC1` as the compound, how does the inhibition read?
**A.** Its inhibition is -1.87%.

**Q.** Which inhibition does the source give for `CC(C)(C)c1ccc(C(=O)O)c(C(=O)c2ccccc2)c1` here?
**A.** Its inhibition is -4.75%.

**Q.** For `Brc1cnc2nc(SC/C=C/c3ccccc3)[nH]c2c1`, which inhibition is on record?
**A.** The inhibition was -5.71%.

**Q.** Which inhibition does the source give for `COc1ccccc1C(=O)NCC1CCN(c2ccc(S(=O)(=O)N3CCOCC3)cc2)CC1` here?
**A.** The inhibition was 2.24%.

**Q.** For `COc1cccc(C(=O)NCC2CCN(c3ccc(S(=O)(=O)N4CCOCC4)cc3)CC2)c1`, which inhibition is on record?
**A.** Its inhibition is -13.8%.

**Q.** For `CC(=O)NS(=O)(=O)c1ccc(NS(=O)(=O)c2ccccc2[N+](=O)[O-])cc1`, which inhibition is on record?
**A.** The inhibition was 3.53%.

**Q.** With `CCN(CC)CCCC(C)NC(=O)c1ccc(C(F)(F)F)cc1` (configuration not stated) as the compound, how does the inhibition read?
**A.** Its inhibition is -7.51%.

**Q.** Which inhibition does the source give for `CCCCNC(=O)CN(c1cc(C(F)(F)F)ccc1Cl)S(C)(=O)=O` here?
**A.** Its inhibition is -6.63%.

**Q.** Which inhibition does the source give for `O=C(CCN1CCCC1)Nc1ccccc1` here?
**A.** The inhibition was 22.9%.

**Q.** For `Cc1cc(N2CCN(C)CC2)nc2ccc(NC(=S)N3CCCCCC3)cc12`, which inhibition is on record?
**A.** Its inhibition is 3.75%.

**Q.** For `Cc1ccc(C)c(N2CCN(C(=S)Nc3ccc4nc(N5CCOCC5)cc(C)c4c3)CC2)c1`, which inhibition is on record?
**A.** The inhibition was -4.9%.

**Q.** Which inhibition does the source give for `CCN(CCCNC(=O)CNC(=O)c1nn(-c2ccc(OC)cc2)c(=O)c2ccccc12)c1cccc(C)c1` here?
**A.** Its inhibition is 8.46%.

**Q.** With `Cc1cc2c(cc1C)CSC(c1ccc3ccccc3c1O)SC2` as the compound, how does the inhibition read?
**A.** Its inhibition is -4.57%.

**Q.** With `Cc1cc2c(cc1C)CSC(c1ccccc1O)SC2` as the compound, how does the inhibition read?
**A.** The inhibition was 13.6%.

**Q.** Which inhibition does the source give for `CCOc1ccc2oc(=O)cc(CN3CCN(C(=O)c4ccco4)CC3)c2c1` here?
**A.** Its inhibition is 4.6%.

**Q.** With `CN1/C(=C\C(=O)C[n+]2cccc(C(N)=O)c2)C(C)(C)c2ccccc21` as the compound, how does the inhibition read?
**A.** Its inhibition is 0.09%.

**Q.** Which inhibition does the source give for `Cn1c(N)c(C(=O)COC(=O)c2ccco2)c(=O)n(C)c1=O` here?
**A.** Its inhibition is 1.11%.

**Q.** Which inhibition does the source give for `CN1/C(=C\C(=O)COC(=O)c2ccco2)C(C)(C)c2ccccc21` here?
**A.** The inhibition was 0.58%.

**Q.** For `Cc1ccc[n+](CC(=O)/C=C2\N(C)c3ccccc3C2(C)C)c1`, which inhibition is on record?
**A.** Its inhibition is -2.49%.

**Q.** With `CN1/C(=C\C(=O)COC(=O)c2ccc(O)cc2)C(C)(C)c2ccccc21` as the compound, how does the inhibition read?
**A.** Its inhibition is -3.13%.

**Q.** For `Cn1c(N)c(C(=O)COC(=O)c2ccc(Br)o2)c(=O)n(C)c1=O`, which inhibition is on record?
**A.** The inhibition was 1.58%.
